# Test results published in the supplement of paper PMC8728848.
# Shown is part of a subset that was picked to be rich in the strongest signals.
# B1: CD4 (Rattus norvegicus), P05540 (protein)
# chain: MCRGFSFRHLLPLLLLQLSKLLVVTQGSTSITAYKSEGESAEFSFPLNLGEESLQGELRWKAEKAPSSQSWITFSLKNQKVSVQKSTSNPKFQLSETLPLTLQIPQVSLQFAGSGNLTLTLDRGILYQEVNLVVMKVTQPDSNTLTCEVMGPTSPKMRLILKQENQEARVSRQEKVIQVQAPEAGVWQCLLSEGEEVKMDSKIQVLSKGLNSGGGSGGGTGGGDLAPQMLRELQETNAALQDVRELLRQQVKEITFLKNTVMECDACGLDRNLPPLAPLGPHPETLVKVKDAEDQLGARVGYIELDLNSGKILESFRPEERFPMMSTFKVLLCGAVLSRIDAGQEQLGRRIHYSQNDLVEYSPVTEKHLTDGMTVRELCSAAITMSDNTAANLLLTTIGGPKELTAFLHNMGDHVTRLDRWEPELNEAIPNDERDTTMPVAMATTLRKLLTGELLTLASRQQLIDWMEADKVAGPLLRSALPAGWFIADKSGAGERGSRGIIAALGPDGKPSRIVVIYTTGSQATMDERNRQIAEIGASLIKHW
# How the values were obtained:
# Test in all cases: glycan array binding signal (z-score within array); higher = stronger binding
# Details in all cases: glycan notation: IUPAC condensed, linker removed
# Fuc(a1-2)Gal(b1-4)Glc = molecular target: Fuc(a1-2)Gal(b1-4)Glc
# Summary of the method: (§1)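 The binding signal is a Z-score computed within each array. Data were drawn from 3228 arrays in the Consortium for Functional Glycomics database, restricted to those with a known protein sequence. Scores were averaged over arrays of the same protein sequence at different concentrations or buffers, and over linkers, and negative values can be taken as non-binding.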
# [1] = molecular target: Fuc(a1-2)Gal(b1-4)GlcNAc(b1-2)[Fuc(a1-2)Gal(b1-4)GlcNAc(b1-4)]Man(a1-3)[Fuc(a1-2)Gal(b1-4)GlcNAc(b1-2)Man(a1-6)]Man(b1-4)GlcNAc(b1-4)GlcNAc
# Summary of the method: as §1
# [2] = molecular target: Fuc(a1-2)Gal(b1-4)GlcNAc(b1-3)[Fuc(a1-2)Gal(b1-4)GlcNAc(b1-6)]GalNAc
# Summary of the method: as §1
# [3] = molecular target: Fuc(a1-2)[Gal(a1-3)]Gal(b1-4)[Fuc(a1-3)]Glc
# Summary of the method: as §1
# [4] = molecular target: Fuc(a1-2)[Gal(a1-3)]Gal(b1-4)[Fuc(a1-3)]GlcNAc(b1-3)GalNAc
# Summary of the method: as §1
# [5] = molecular target: Fuc(a1-2)[Gal(a1-4)]Gal(b1-4)GlcNAc
# Summary of the method: as §1
# [6] = molecular target: Fuc(a1-2)[GalNAc(a1-3)]Gal
# Summary of the method: as §1
# [7] = molecular target: Fuc(a1-2)[GalNAc(a1-3)]Gal(b1-3)GlcNAc(b1-3)GalNAc
# Summary of the method: as §1
# [8] = molecular target: Fuc(a1-2)[GalNAc(a1-3)]Gal(b1-4)GlcNAc
# Summary of the method: as §1
# [9] = molecular target: Fuc(a1-2)[GalNAc(a1-3)]Gal(b1-4)GlcNAc(b1-3)Gal(b1-4)GlcNAc(b1-3)Gal(b1-4)GlcNAc
# Summary of the method: as §1
# [10] = molecular target: Fuc(a1-2)[GalNAc(a1-3)]Gal(b1-4)GlcNAc(b1-3)GalNAc
# Summary of the method: as §1
# [11] = molecular target: Fuc(a1-2)[GalNAc(a1-3)]Gal(b1-4)[Fuc(a1-3)]GlcNAc
# Summary of the method: as §1
# Fuc(a1-3)GlcNAc = molecular target: Fuc(a1-3)GlcNAc
# Summary of the method: as §1
# [12] = molecular target: Fuc(a1-3)[Gal(b1-4)]GlcNAc(b1-6)GalNAc
# Summary of the method: as §1
# [13] = molecular target: Fuc(a1-3)[Gal3S(b1-4)]GlcNAc
# Summary of the method: as §1
# [14] = molecular target: Gal(a1-4)Gal(b1-4)GlcNAc(b1-3)Gal(b1-4)Glc
# Summary of the method: as §1
# [15] = molecular target: Gal(b1-3)GlcNAc(b1-3)GalNAc
# Summary of the method: as §1
# [16] = molecular target: Gal(b1-3)GlcNAc(b1-6)Gal(b1-4)GlcNAc
# Summary of the method: as §1
# [17] = molecular target: Gal(b1-3)[Fuc(a1-4)]GlcNAc(b1-3)Gal(b1-4)GlcNAc
# Summary of the method: as §1
# [18] = molecular target: Gal(b1-3)[Neu5Ac(a2-6)]GalNAc
# Summary of the method: as §1
# [19] = molecular target: Gal(b1-4)GlcNAc(b1-3)Gal(b1-3)GalNAc
# Summary of the method: as §1
# [20] = molecular target: Gal(b1-4)GlcNAc(b1-3)Gal(b1-4)GlcNAc(b1-2)Man(a1-3)[Gal(b1-4)GlcNAc(b1-3)Gal(b1-4)GlcNAc(b1-2)Man(a1-6)]Man(b1-4)GlcNAc(b1-4)[Fuc(a1-6)]GlcNAc
# Summary of the method: as §1
# [21] = molecular target: Gal(b1-4)GlcNAc(b1-3)Gal(b1-4)GlcNAc(b1-2)[Gal(b1-4)GlcNAc(b1-3)Gal(b1-4)GlcNAc(b1-6)]Man(a1-6)[Gal(b1-4)GlcNAc(b1-3)Gal(b1-4)GlcNAc(b1-2)Man(a1-3)]Man(b1-4)GlcNAc(b1-4)GlcNAc
# Summary of the method: as §1
# [22] = molecular target: Gal(b1-4)GlcNAc(b1-3)Gal(b1-4)GlcNAc(b1-3)Gal(b1-4)GlcNAc(b1-3)Gal(b1-4)GlcNAc(b1-2)Man(a1-3)[Gal(b1-4)GlcNAc(b1-3)Gal(b1-4)GlcNAc(b1-3)Gal(b1-4)GlcNAc(b1-3)Gal(b1-4)GlcNAc(b1-2)Man(a1-6)]Man(b1-4)GlcNAc(b1-4)[Fuc(a1-6)]GlcNAc
# Summary of the method: as §1
# [23] = molecular target: Gal(b1-4)GlcNAc(b1-3)Gal(b1-4)GlcNAc(b1-3)Gal(b1-4)GlcNAc(b1-3)Gal(b1-4)GlcNAc(b1-3)Gal(b1-4)GlcNAc(b1-2)Man(a1-3)[Gal(b1-4)GlcNAc(b1-3)Gal(b1-4)GlcNAc(b1-3)Gal(b1-4)GlcNAc(b1-3)Gal(b1-4)GlcNAc(b1-3)Gal(b1-4)GlcNAc(b1-2)Man(a1-6)]Man(b1-4)GlcNAc(b1-4)[Fuc(a1-6)]GlcNAc
# Summary of the method: as §1
# [24] = molecular target: Gal(b1-4)GlcNAc(b1-6)[Gal(b1-3)]GalNAc
# Summary of the method: as §1
# Gal3S(b1-3)GlcNAc = molecular target: Gal3S(b1-3)GlcNAc
# Summary of the method: as §1
# [25] = molecular target: Gal3S(b1-4)[Fuc(a1-3)]Glc6S
# Summary of the method: as §1
# Gal3S6S(b1-4)GlcNAc = molecular target: Gal3S6S(b1-4)GlcNAc
# Summary of the method: as §1
# [26] = molecular target: GlcNAc(b1-3)Gal(b1-4)GlcNAc(b1-3)Gal(b1-4)GlcNAc(b1-3)Gal(b1-4)GlcNAc(b1-3)Gal(b1-4)GlcNAc(b1-2)Man(a1-3)[GlcNAc(b1-3)Gal(b1-4)GlcNAc(b1-3)Gal(b1-4)GlcNAc(b1-3)Gal(b1-4)GlcNAc(b1-3)Gal(b1-4)GlcNAc(b1-2)Man(a1-6)]Man(b1-4)GlcNAc(b1-4)[Fuc(a1-6)]GlcNAc
# Summary of the method: as §1
# [27] = molecular target: GlcNAc(b1-3)Gal(b1-4)GlcNAc(b1-6)[Gal(b1-3)]GalNAc
# Summary of the method: as §1
# [28] = molecular target: GlcNAc(b1-3)[GlcNAc(b1-6)]GalNAc
# Summary of the method: as §1
# Kdn(a2-6)Gal(b1-4)GlcNAc = molecular target: Kdn(a2-6)Gal(b1-4)GlcNAc
# Summary of the method: as §1
# [29] = molecular target: Man(a1-2)Man(a1-3)[Man(a1-2)Man(a1-6)]Man
# Summary of the method: as §1
# [30] = molecular target: Man(a1-2)Man(a1-6)[Man(a1-3)]Man(a1-6)[Man(a1-2)Man(a1-2)Man(a1-3)]Man
# Summary of the method: as §1
# [31] = molecular target: Neu5Ac(a2-3)Gal(b1-3)GlcNAc(b1-3)Gal(b1-3)GlcNAc
# Summary of the method: as §1
# [32] = molecular target: Neu5Ac(a2-3)Gal(b1-3)GlcNAc(b1-3)GalNAc
# Summary of the method: as §1
# [33] = molecular target: Neu5Ac(a2-3)Gal(b1-3)GlcNAc(b1-4)Gal(b1-4)Glc
# Summary of the method: as §1
# [34] = molecular target: Neu5Ac(a2-3)Gal(b1-4)GlcNAc(b1-3)Gal(b1-4)GlcNAc
# Summary of the method: as §1
# [35] = molecular target: Neu5Ac(a2-3)Gal(b1-4)GlcNAc(b1-3)Gal(b1-4)GlcNAc(b1-3)Gal(b1-4)GlcNAc(b1-2)Man(a1-3)[Neu5Ac(a2-3)Gal(b1-4)GlcNAc(b1-3)Gal(b1-4)GlcNAc(b1-3)Gal(b1-4)GlcNAc(b1-2)Man(a1-6)]GalNAc
# Summary of the method: as §1
# [36] = molecular target: Neu5Ac(a2-3)Gal(b1-4)[Fuc(a1-3)]GlcNAc(b1-3)GalNAc
# Summary of the method: as §1
# [37] = molecular target: Neu5Ac(a2-6)Gal(b1-4)GlcNAc(b1-2)Man(a1-3)Man(b1-4)GlcNAc(b1-4)GlcNAc
# Summary of the method: as §1
# [38] = molecular target: Neu5Ac(a2-6)Gal(b1-4)GlcNAc(b1-2)[Neu5Ac(a2-6)Gal(b1-4)GlcNAc(b1-6)]Man(a1-6)[Neu5Ac(a2-6)Gal(b1-4)GlcNAc(b1-2)Man(a1-3)][GlcNAc(b1-4)]Man(b1-4)GlcNAc(b1-4)GlcNAc
# Summary of the method: as §1
# Neu5Ac(a2-6)GalNAc = molecular target: Neu5Ac(a2-6)GalNAc
# Summary of the method: as §1
# [39] = molecular target: Neu5Ac(a2-8)Neu5Ac(a2-3)Gal(b1-4)Glc
# Summary of the method: as §1
# [40] = molecular target: Neu5Ac(a2-8)Neu5Ac(a2-3)Gal(b1-4)GlcNAc
# Summary of the method: as §1
# [41] = molecular target: Neu5Ac(a2-8)Neu5Ac(a2-8)Neu5Ac(a2-3)[Gal(b1-3)GalNAc(b1-4)]Gal(b1-4)Glc
# Summary of the method: as §1
# [42] = molecular target: Neu5Ac9Ac(a2-6)Gal(b1-4)GlcNAc
# Summary of the method: as §1
# [43] = molecular target: Neu5Gc(a2-8)Neu5Ac(a2-3)Gal(b1-4)GlcNAc
# Summary of the method: as §1
binder,measurement,setting,value
B1,glycan array binding signal (z-score),Fuc(a1-2)Gal(b1-4)Glc,1.27
same,glycan array binding signal (z-score),[1],1.76
same,glycan array binding signal (z-score),[2],-0.242
same,glycan array binding signal (z-score),[3],0.448
same,glycan array binding signal (z-score),[4],-0.228
same,glycan array binding signal (z-score),[5],1.9
same,glycan array binding signal (z-score),[6],-0.738
same,glycan array binding signal (z-score),[7],2.41
same,glycan array binding signal (z-score),[8],-0.98
same,glycan array binding signal (z-score),[9],3.72
same,glycan array binding signal (z-score),[10],-0.665
same,glycan array binding signal (z-score),[11],2.67
same,glycan array binding signal (z-score),Fuc(a1-3)GlcNAc,-1.59
same,glycan array binding signal (z-score),[12],0.46
same,glycan array binding signal (z-score),[13],-0.413
same,glycan array binding signal (z-score),[14],3.31
same,glycan array binding signal (z-score),[15],0.109
same,glycan array binding signal (z-score),[16],-1.04
same,glycan array binding signal (z-score),[17],-0.072
same,glycan array binding signal (z-score),[18],-1.09
same,glycan array binding signal (z-score),[19],3.12
same,glycan array binding signal (z-score),[20],2.88
same,glycan array binding signal (z-score),[21],2.6
same,glycan array binding signal (z-score),[22],2.6
same,glycan array binding signal (z-score),[23],2.8
same,glycan array binding signal (z-score),[24],-1.17
same,glycan array binding signal (z-score),Gal3S(b1-3)GlcNAc,-0.868
same,glycan array binding signal (z-score),[25],3.99
same,glycan array binding signal (z-score),Gal3S6S(b1-4)GlcNAc,-0.623
same,glycan array binding signal (z-score),[26],-0.266
same,glycan array binding signal (z-score),[27],-0.267
same,glycan array binding signal (z-score),[28],-0.65
same,glycan array binding signal (z-score),Kdn(a2-6)Gal(b1-4)GlcNAc,-1.16
same,glycan array binding signal (z-score),[29],-0.568
same,glycan array binding signal (z-score),[30],1.05
same,glycan array binding signal (z-score),[31],0.207
same,glycan array binding signal (z-score),[32],-0.719
same,glycan array binding signal (z-score),[33],-1.28
same,glycan array binding signal (z-score),[34],-1.14
same,glycan array binding signal (z-score),[35],3.17
same,glycan array binding signal (z-score),[36],2.77
same,glycan array binding signal (z-score),[37],0.03
same,glycan array binding signal (z-score),[38],-1.55
same,glycan array binding signal (z-score),Neu5Ac(a2-6)GalNAc,-0.467
same,glycan array binding signal (z-score),[39],-0.183
same,glycan array binding signal (z-score),[40],0.265
same,glycan array binding signal (z-score),[41],0.105
same,glycan array binding signal (z-score),[42],0.028
same,glycan array binding signal (z-score),[43],-0.129
